# TRPV1 agonist – HTS Assay for Compounds that Act as Agonists of the Vanilloid Receptor 1; Transient receptor potential cation channel subfamily V member 1 (Homo sapiens), Q8NER1; TRPV1-expressing cells, Fluo-8 calcium influx, agonist mode; activation, % at 8.33 µM; actives 0.19% (n = 320,000); AID 540275, 2011; in the data active = activation above about 80%; inconclusive = between about 30% and that limit
#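 Cells expressing TRPV1 were dye-loaded with Fluo-8 and read kinetically: 10 s baseline, 3 min after compound (agonist portion), then 2 min after EC20 capsaicin (allosteric enhancer portion). Calcium-bound dye fluorescence at 480/520 nm.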
# VP16 counter – VP16 counterscreen qHTS for inhibitors of ROR gamma transcriptional activity | Drosophila S2 Gal4-VP16 UAS-luciferase, luminescence, 20 h | Potency, µM (top dose mostly 53.6 µM), usual class: inhibitors | actives 3.5% (n = 310,000);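 also: Gal4-VP16 expression switched on by copper sulfate through the metallothionein promoter; nearly all actives have a fitted effect of over 50% in size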
# TRPV1 PAM – HTS Assay for Compounds that Act as Potentiators of the Vanilloid Receptor 1; TRPV1-expressing cells, Fluo-8 calcium influx, capsaicin EC20 potentiation; Transient receptor potential cation channel subfamily V member 1 (Homo sapiens), Q8NER1; actives 0.02% (n = 320,000); potentiation, % at 8.33 µM; in the data active = potentiation above about 80%; inconclusive = between about 30% and that limit
#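 Cells expressing TRPV1 were dye-loaded with Fluo-8 and read kinetically: 10 s baseline, 3 min after compound (agonist portion), then 2 min after EC20 capsaicin (allosteric enhancer portion). Calcium-bound dye fluorescence at 480/520 nm.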
# uPA generation – qHTS for Inhibitors of Cell Surface uPA Generation; cell surface uPA generation assay, qHTS; Potency, µM (highest dose often 38.3 µM), usual class: inhibitors; actives 0.31% (n = 330,000); active = well fitted inhibition curve with a large enough effect; inconclusive = small, poorly fitted or top-dose-only effect; inactive = no such curve, though single readings can be large or run the other way; tested in mouse RAW 264.7 cells; also: nearly all actives have a fitted effect of over 55% in size
# RORg inh – qHTS for inhibitors of ROR gamma transcriptional activity. Nuclear receptor ROR-gamma (Mus musculus), P51450. Drosophila S2 Gal4-RORgamma UAS-luciferase reporter, 20 h. Potency, µM (series often up to 53.6 µM), hits mostly inhibitors. actives 5.4% (n = 310,000). AID 2551, 2010; also: nearly all actives have a fitted effect of over 60% in size
# Target sequence (P51450 whole entry, looked up, the tested form may be a part): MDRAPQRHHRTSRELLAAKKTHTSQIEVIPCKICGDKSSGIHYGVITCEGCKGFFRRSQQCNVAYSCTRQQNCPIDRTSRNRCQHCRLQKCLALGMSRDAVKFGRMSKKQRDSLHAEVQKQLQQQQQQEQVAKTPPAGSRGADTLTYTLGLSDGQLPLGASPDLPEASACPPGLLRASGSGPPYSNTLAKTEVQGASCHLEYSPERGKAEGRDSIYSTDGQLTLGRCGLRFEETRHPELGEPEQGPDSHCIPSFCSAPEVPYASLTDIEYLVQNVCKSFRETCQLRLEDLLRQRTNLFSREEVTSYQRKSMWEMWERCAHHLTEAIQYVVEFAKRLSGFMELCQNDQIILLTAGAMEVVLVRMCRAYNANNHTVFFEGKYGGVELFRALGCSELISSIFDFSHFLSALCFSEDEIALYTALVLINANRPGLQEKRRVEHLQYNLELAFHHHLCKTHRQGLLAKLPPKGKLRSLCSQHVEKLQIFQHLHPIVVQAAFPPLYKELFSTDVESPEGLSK
#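 A Gal4/UAS one-hybrid system in insect cells: metallothionein-promoter Gal4–ROR gamma fusion plus Photinus luciferase reporter. Copper sulfate 700 uM final, 20 hr ambient incubation, luminescent detection after 10 min with reagent.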
# Numbers stand for hits; – = inactive; ? = inconclusive; · = no result shown; [ ] = dose if it differs, or a comment. The list is not random: actives were taken first. Their share in the collection is about 5.8%. Unless noted, calls follow the shape of the dose curve; as a rule, active = well fitted curve in the direction sought with a large enough effect; inconclusive = small, poorly fitted or top-dose-only effect, or another doubt; inactive = no such curve, though single readings can be large; an effect the other way counts as inactive or inconclusive.
SMILES,TRPV1 agonist,VP16 counter,TRPV1 PAM,uPA generation,RORg inh
O=c1[nH]nc(Sc2ncnc3sccc23)n1CCc1ccccc1,–,?,–,–,16µM
C=CCNc1nc2c(c(=O)n(C)c(=O)n2C)n1CCCCCC,–,5µM,?,–,?
O=[N+]([O-])c1ccc(-c2nnc3n2CCCCC3)cc1,–,–,–,–,–
COc1cc(N/N=C/c2ccccc2O)ncn1,–,7.1µM,–,–,7.1µM
Clc1ccccc1-c1nccc(NCc2ccccc2)n1,·,–,·,·,–
COC(=O)c1c(C)[nH]c(C(=O)OCc2ccc(F)cc2)c1C,–,–,–,–,–
O=C(NC1CCCCC1)N(Cc1ccc(F)cc1)Cc1nc2ccccc2c(=O)[nH]1,–,–,–,–,–
CC1(C)c2ssc(=S)c2-c2ccccc2N1C(=O)CSC1=NCCS1,·,–,·,–,11µM
c1ccc(-c2nc3ccccn3c2NC2CCCC2)nc1,–,–,–,–,–
CCOc1ccccc1/C=C/C(=O)N1CCN(C(=O)c2ccco2)CC1,·,·,·,–,·
CC(=O)N1c2ccc3ccccc3c2C2C=CCC2C1c1ccc(Br)cc1 (stereo unspecified),–,–,–,·,–[10 µM]
S=C(NCCc1ccc(Cl)cc1)NCc1ccco1,–,–,–,–,11µM
O=C(CCCCCN1C(=O)CCC1=O)Nc1ccc(Cl)c(C(F)(F)F)c1,–,?,–,–,–
CCNC(=S)NNC(=O)c1cc(-c2cccnc2)nc2ccccc12,–,?,–,–,16µM
CCC(NC(=O)COc1cc2c(c3oc(=O)c(C)c(C)c13)CCC(C)(C)O2)C(=O)O (stereo unspecified),–,–,–,–,–
O=C(Nc1nccs1)c1ncc(Cl)c(Cl)c1Cl,–,4µM,–,–,7.9µM
CC(C)(C)c1cc(C(=O)Nc2ccc(F)cc2)n(Cc2ccc(F)cc2)n1,88,?,–,?,11µM
CNC(=O)NC(=S)NC(=O)c1cccc(Cl)c1,–,–[10 µM],–,–,14µM
COc1ccc(C2C=C3CN(C(=O)OC(C)(C)C)S(=O)(=O)C3CC2OC(=O)c2cccc(C)c2)cc1 (stereo unspecified),·,–,·,·,–
CC(C)(C)c1cc(C(=O)NNc2cc(C(F)(F)F)ccc2Cl)n(Cc2ccccc2)n1,·,8.9µM,·,–,?
CC(Nc1cccc2ccccc12)C(=O)N/N=C/c1ccc([N+](=O)[O-])cc1 (stereo unspecified),–,14.1µM,–,–,12.6µM
Cc1nc(N2CCOCC2)c2nc(-c3ccccc3)n(CCCN3CCOCC3)c2n1,·,–,·,·,–
Cc1ccccc1C(=O)O/N=C(\N)Cc1cccs1,–,?,–,–,7.9µM
COc1ccc(NC(=S)N2CCN(C)CC2)cc1,·,·,·,–,·
COc1cccc(C2=NN(C(=O)c3ccco3)C(O)(C(F)(F)F)C2)c1 (stereo unspecified),–,?,–,–,5.6µM
SMILES,TRPV1 agonist,VP16 counter,TRPV1 PAM,uPA generation,RORg inh
C=C1[C@@H](CCO)N(S(=O)(=O)C(C)(C)C)C[C@@H]1C,·,·,·,–,·
Cc1cc(OCCCCn2ccnc2)cc(C)c1Cl,–,–,–,–,13µM
Cc1ccc(OCc2nnc(SCc3nc4ccccc4[nH]3)n2Cc2ccco2)cc1,–,?,–,–,?
Cc1cc(Cl)ccc1OCC(=O)NNC(=O)c1ccco1,–,–,–,–,–
Cc1cc(N/N=C/c2ccccc2Br)nc2ccccc12,–,15.8µM,–,–,0.562µM
CCOC(=O)c1cnc(-n2nc(C)cc2C)nc1Oc1ccc(C#N)cc1,–,–,–,–,–
C/C(=N\NC(N)=O)C1(C)CCCCC1,–,–,–,·,–
O=C(Nc1nnc(-c2cccnc2)o1)c1cccc(Cl)c1,–,0.708µM,–,–,0.501µM
CCCC[C@@H]1CCCO[C@@](C(=O)NCc2ccccc2)(C(F)(F)F)C1,·,–,·,·,–
O=C1C2C3C=CC(C3)C2C(=O)N1c1cccc2ccccc12 (stereo unspecified),–,–,–,–,–
Cc1ccc(Sc2ccc(NC(=O)CCl)cc2)c(C)c1,?,5.01µM,–,?,2.82µM
COC(=O)c1c(C)[nH]c(C(=O)/C=C/c2ccccc2)c1C,–,7.1µM,–,–,1.4µM
COc1cc(/C=N/n2c(C)n[nH]c2=S)ccc1OCc1ccc(F)cc1,–,–,–,–,4µM
COc1cccc2cccc(/C=N/n3cnnc3)c12,–,–,–,–,–
